# Experimental data reported in PubChem BioAssay (NCI).
# This is part of a sample that, as a whole, favours compounds with a hit. Of some 79,000 tested, about 15% had one in any assay. Activity calls are given as the source filed them. No stated cut-off is given here; in the data, active means growth inhibition above about 70%; inactive means the rest.
# Test: NCI Yeast Anticancer Drug Screen. Data for the mec2-1 strain (AID 157)
# Conditions: S. cerevisiae mec2-1 strain, at 50.0 µM, stronger effect = higher value
# Outline: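 Compounds were applied to mec2-1 yeast cells. Their growth was then compared with that of vehicle-treated cultures to give growth inhibition.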
row,SMILES,growth inhibition
1,Cc1ccc2c(c1)CC1(C2)Cc2ccc(C)cc2C1=O (stereo not given),17.6% (inactive)
2,NC1=CC(=O)c2ccccc2C1=O,62.3% (inactive)
3,CCCCC(CC(=O)O)c1ccc(Cl)cc1 (stereo not given),60.7% (inactive)
4,OCCOCCO[P+]1(OCCOCCO)n2c3ccc2C(c2ccccc2)=C2C=CC(=N2)C(c2ccccc2)=c2ccc(n21)=C(c1ccccc1)C1=NC(=C3c2ccccc2)C=C1,92.2% (active)
5,Clc1ccc2[nH]c(-c3ccccc3)c(-c3ccccn3)c2c1,94.5% (active)
6,COc1cc(NS(C)(=O)=O)ccc1Nc1c2ccccc2nc2ccccc12,42.5% (inactive)
7,COC1/C=C/OC2(C)Oc3c(C)c(O)c4c(c3C2=O)C(=O)C=C(NC(=O)/C(C)=C\C=C\C(C)C(OC=O)C(C)C(O)C(C)C(OC(C)=O)C1C)C4=O (stereo not given),53.5% (inactive)
8,COc1ccc(CN(C)c2c(C)ccc3ccccc23)cc1,-2.9% (inactive)
9,CCOC(=O)c1c(-c2ccccc2)csc1NC(=O)CBr,98.3% (active)
10,Nc1nc2nc(I)[nH]c2c(=O)[nH]1,-2.5% (inactive)
11,CC(CN(CC(=O)O)CC(=O)O)N(CC(=O)O)CC(=O)O.[Cl][Pd][Cl] (stereo not given),91.5% (active)
12,COC(=O)c1nc(=S)[nH]c(C(=O)OC)c1C(=O)c1ccc2ccccc2c1,71.5% (active)
13,O=C(Nc1ccccc1)OCCc1ccc(Br)cc1,23.7% (inactive)
14,O=C(CCN1CCCCC1)/C(=C\c1ccc(Cl)cc1)c1ccccc1,99.4% (active)
15,FC(F)(F)c1nc(S)cc(=S)[nH]1,24.9% (inactive)
16,CCCCC(=O)N/N=C/c1ccc([N+](=O)[O-])s1,96% (active)
17,CSC(=S)N/N=C(\C)c1nccnc1C,98.9% (active)
18,CC(=O)Oc1cc2c(cc1OC(C)=O)OCC(c1ccccc1)C2 (stereo not given),56.3% (inactive)
19,O=Cc1ccc(O)c2ccccc12,76.6% (active)
20,CC(=O)N(C1=C(Cl)C(=O)c2ccccc2C1=O)c1ccc(Cl)cc1,95.3% (active)

row,SMILES,growth inhibition
1,Cn1c2c(c3ccccc31)CCN1C[C@@H]3CCCC[C@H]3C[C@@H]21,8.8% (inactive)
2,CCOc1ncc(Cl)c(OCC)n1,35.9% (inactive)
3,C=C1C(=O)OC2C1CC1OC2C(C)CCC/C(C)=C\CCC1(C)O (stereo not given),92.8% (active)
4,CCCCN(CCCC)CCC(O)(c1ccc(OC)c2ccccc12)C(O)(CCN(CCCC)CCCC)c1ccc(OC)c2ccccc12 (stereo not given),99.7% (active)
5,CS/C(N)=N/NC(=O)CCC(=O)Nc1cc(Cl)c(Cl)cc1Cl,3% (inactive)
6,COc1ccc(OC)c(N=Nc2c(C)[nH]n(C(N)=S)c2=O)c1,19% (inactive)
7,O=C(CC(=O)c1ccccc1)CC1(O)CCCCC1,78.9% (active)
8,Nc1ccc2ccccc2c1Cc1c(O)ccc2ccccc12,98.8% (active)
9,CC[n+]1c(/C=C/c2cc(C(=O)OC)n3c2sc2ccccc23)sc2ccccc21,99.2% (active)
10,O=CNc1ccc2c(c1)Cc1cc(NC=O)ccc1-2,34.5% (inactive)
11,O=C1CC(c2ccccc2)C(=O)N2C(=O)CC(c3ccccc3)C(=O)N12 (stereo not given),7.6% (inactive)
12,CN1CCN(CCOC(=O)N2c3ccccc3Sc3ccccc32)CC1,-13.2% (inactive)
13,COc1nc(Nc2ccc(/C=C/c3ccc(Nc4nc(OC)nc(N(CCO)CCO)n4)cc3S(=O)(=O)O)c(S(=O)(=O)O)c2)nc(N(CCO)CCO)n1,58.9% (inactive)
14,NNC(=O)NN=C(c1ccccc1)c1ccccc1,-13.2% (inactive)
15,CCOC(=O)C(Br)C(Br)c1cccc([N+](=O)[O-])c1 (stereo not given),99.8% (active)
16,CCCCCCC(O)C(CO)CCCCC (stereo not given),98% (active)
17,Oc1c(Br)c(Br)c(O)c(Br)c1Br,99.2% (active)
18,CC(=O)n1nc2c(c1CC(C)C)C(=O)C(Nc1ccccc1)=CC2=O,68.2% (inactive)
19,CC(C)(CCBr)[N+](=O)[O-],16% (inactive)
20,Nc1ccccc1SCc1csc(-c2ccc(Cl)cc2)n1,97.3% (active)

# Test: NCI Yeast Anticancer Drug Screen. Data for the sgs1 mgt1 strain (AID 161);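 further: 0% = growth of cultures given vehicle only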
# Conditions: S. cerevisiae sgs1 mgt1 strain, at 5.0 µM (retest, dose inferred, filed as 0.5), stronger effect = higher value
# Outline: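 Compounds are added to genetically altered yeast, and growth is compared with cultures given vehicle alone to give percent inhibition.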
row,SMILES,growth inhibition
1,Cc1ccc2c(c1)CC1(C2)Cc2ccc(C)cc2C1=O (stereo not given),-28% (inactive)
2,NC1=CC(=O)c2ccccc2C1=O,26% (inactive)
3,CCCCC(CC(=O)O)c1ccc(Cl)cc1 (stereo not given),-58% (inactive)
4,OCCOCCO[P+]1(OCCOCCO)n2c3ccc2C(c2ccccc2)=C2C=CC(=N2)C(c2ccccc2)=c2ccc(n21)=C(c1ccccc1)C1=NC(=C3c2ccccc2)C=C1,99% (active)
5,Clc1ccc2[nH]c(-c3ccccc3)c(-c3ccccn3)c2c1,93% (active)
6,COc1cc(NS(C)(=O)=O)ccc1Nc1c2ccccc2nc2ccccc12,9% (inactive)
7,COC1/C=C/OC2(C)Oc3c(C)c(O)c4c(c3C2=O)C(=O)C=C(NC(=O)/C(C)=C\C=C\C(C)C(OC=O)C(C)C(O)C(C)C(OC(C)=O)C1C)C4=O (stereo not given),-12% (inactive)
8,COc1ccc(CN(C)c2c(C)ccc3ccccc23)cc1,2% (inactive)
9,CCOC(=O)c1c(-c2ccccc2)csc1NC(=O)CBr,30% (inactive)
10,Nc1nc2nc(I)[nH]c2c(=O)[nH]1,10% (inactive)
11,CC(CN(CC(=O)O)CC(=O)O)N(CC(=O)O)CC(=O)O.[Cl][Pd][Cl] (stereo not given),40% (inactive)
12,COC(=O)c1nc(=S)[nH]c(C(=O)OC)c1C(=O)c1ccc2ccccc2c1,0% (inactive)
13,O=C(Nc1ccccc1)OCCc1ccc(Br)cc1,-1% (inactive)
14,O=C(CCN1CCCCC1)/C(=C\c1ccc(Cl)cc1)c1ccccc1,37% (inactive)
15,FC(F)(F)c1nc(S)cc(=S)[nH]1,7% (inactive)
16,CCCCC(=O)N/N=C/c1ccc([N+](=O)[O-])s1,8% (inactive)
17,CSC(=S)N/N=C(\C)c1nccnc1C,3% (inactive)
18,CC(=O)Oc1cc2c(cc1OC(C)=O)OCC(c1ccccc1)C2 (stereo not given),4% (inactive)
19,O=Cc1ccc(O)c2ccccc12,-9% (inactive)
20,CC(=O)N(C1=C(Cl)C(=O)c2ccccc2C1=O)c1ccc(Cl)cc1,100% (active)

row,SMILES,growth inhibition
1,Cn1c2c(c3ccccc31)CCN1C[C@@H]3CCCC[C@H]3C[C@@H]21,-2% (inactive)
2,CCOc1ncc(Cl)c(OCC)n1,-1% (inactive)
3,C=C1C(=O)OC2C1CC1OC2C(C)CCC/C(C)=C\CCC1(C)O (stereo not given),2% (inactive)
4,CCCCN(CCCC)CCC(O)(c1ccc(OC)c2ccccc12)C(O)(CCN(CCCC)CCCC)c1ccc(OC)c2ccccc12 (stereo not given),60% (inactive)
5,CS/C(N)=N/NC(=O)CCC(=O)Nc1cc(Cl)c(Cl)cc1Cl,6% (inactive)
6,COc1ccc(OC)c(N=Nc2c(C)[nH]n(C(N)=S)c2=O)c1,7% (inactive)
7,O=C(CC(=O)c1ccccc1)CC1(O)CCCCC1,4% (inactive)
8,Nc1ccc2ccccc2c1Cc1c(O)ccc2ccccc12,6% (inactive)
9,CC[n+]1c(/C=C/c2cc(C(=O)OC)n3c2sc2ccccc23)sc2ccccc21,3% (inactive)
10,O=CNc1ccc2c(c1)Cc1cc(NC=O)ccc1-2,18% (inactive)
11,O=C1CC(c2ccccc2)C(=O)N2C(=O)CC(c3ccccc3)C(=O)N12 (stereo not given),-5% (inactive)
12,CN1CCN(CCOC(=O)N2c3ccccc3Sc3ccccc32)CC1,-1% (inactive)
13,COc1nc(Nc2ccc(/C=C/c3ccc(Nc4nc(OC)nc(N(CCO)CCO)n4)cc3S(=O)(=O)O)c(S(=O)(=O)O)c2)nc(N(CCO)CCO)n1,-3% (inactive)
14,NNC(=O)NN=C(c1ccccc1)c1ccccc1,-3% (inactive)
15,CCOC(=O)C(Br)C(Br)c1cccc([N+](=O)[O-])c1 (stereo not given),99% (active)
16,CCCCCCC(O)C(CO)CCCCC (stereo not given),1% (inactive)
17,Oc1c(Br)c(Br)c(O)c(Br)c1Br,7% (inactive)
18,CC(=O)n1nc2c(c1CC(C)C)C(=O)C(Nc1ccccc1)=CC2=O,1% (inactive)
19,CC(C)(CCBr)[N+](=O)[O-],-61% (inactive)
20,Nc1ccccc1SCc1csc(-c2ccc(Cl)cc2)n1,2% (inactive)
